# ChEMBL document CHEMBL1157539, “Thousands of chemical starting points for antimalarial lead identification” (Nature, 2010)
# Legend:
# Assay type in all cases: functional
# Plasmodium falciparum [1] = assay: GSK_TCMDC: Inhibition of Plasmodium falciparum 3D7 in whole red blood cells, using parasite LDH activity as an index of growth. Test compounds present at 2uM
# Plasmodium falciparum [2] = assay: GSK_TCMDC: Inhibition of Plasmodium falciparum Dd2 in whole red blood cells, using parasite LDH activity as an index of growth. Test compounds present at 2uM
# HepG2 = assay: GSK_TCMDC: Percent inhibition of human HepG2 cell line. Test compounds present at 10uM.
SMILES,Inhibition (Plasmodium falciparum [1]) [%],Inhibition (Plasmodium falciparum [2]) [%],Inhibition (HepG2) [%]
CN(C)Cc1c(O)ccc2oc(Cc3ccccc3)cc12.Cl,99,94,0
Cc1ccc(CNc2ccc3ncc(-c4cccc(C(=O)NCCN(C)C)c4)n3n2)c(C)c1,100,78,97
COc1ccc(OC)c(-c2ccc(=O)n(CC(=O)Nc3cccc4ccccc34)n2)c1,100,95,0
O=C(c1ccco1)N1CCN(c2ccc([N+](=O)[O-])c(NC3CC3)c2)CC1,100,99,0
Cc1ccc(C(=O)Nc2ccc(C)c(OC3CCN(CCC(C)C)C3)c2)cc1.O=C(O)C(F)(F)F (stereo not drawn),99,53,6
CC(=O)Nc1ccc(OCCN(Cc2ccccc2C(F)(F)F)c2ccc(C#N)c(C(F)(F)F)c2)c(Cl)c1,98,78,0
COc1ccc(Nc2c3ccc(Cl)cc3nc3ccc(OC)cc23)cc1.Cl,94,99,14
CCN1CCN(c2cc(C)c3cc(NC(=O)c4cccc([N+](=O)[O-])c4)ccc3n2)CC1,99,73,74
FC(F)(F)Oc1cccc(CNc2noc(-c3sccc3Br)n2)c1,100,97,0
O=C(NCCCCN1CCN(c2cccc(Cl)c2Cl)CC1)c1ccc2c(c1)CCN(C1CCC1)CC2,95,31,97
CC(C)C(=O)ONC1=NC(C)(C)N(OCCCOc2cc(Cl)c(Cl)cc2Cl)C(NOC(=O)C(C)C)=N1,92,93,64
Cl.N#Cc1ccc2c(c1)CCN(CCC1CCC(NC(=O)c3cc4cccc(Cl)c4[nH]3)CC1)CC2 (stereo not drawn),99,78,34
Nc1ncc(-c2ccc3nccc(-c4ccncc4)c3c2)cc1S(=O)(=O)N1CCCCC1,100,100,25
CCN1CCN(c2cc(C)c3cc(NC(=O)c4ccc([N+](=O)[O-])c(C)c4)ccc3n2)CC1,92,39,8
CC1CN(Cc2ccc(-c3ccc(-c4nc5cc(F)ccc5[nH]4)s3)cc2)CC(C)O1.O=C(O)C(F)(F)F (stereo not drawn),88,89,35
COc1cc(CNCCCNc2nc3ncccc3[nH]2)c2[nH]cc(Br)c2c1,92,3,12
Cc1c(C)c2c(c(C)c1O)CCC(C)(CCC(=O)O)O2 (stereo not drawn),96,0,8
Cc1ccc(NC(=O)NC2CCN(c3ccnc4ccccc34)C2)cc1.O=C(O)C(F)(F)F (stereo not drawn),99,48,7
Cl.NCCCOc1cnc(-c2ccccc2)c2nc(-c3nonc3N)n(CCc3ccccc3)c12,93,86,56
Nc1ccc(-c2ccc(NC(=O)Nc3cc(C(F)(F)F)ccc3F)cc2)cn1,99,39,0
COc1ccc(NC(=O)c2ccc3[nH]c(-c4ccc(Cl)cc4)cc3c2)cc1OCCN(C)C,100,78,32

SMILES,Inhibition (Plasmodium falciparum [1]) [%],Inhibition (Plasmodium falciparum [2]) [%],Inhibition (HepG2) [%]
O=C(O)C(F)(F)F.Oc1ccc(CCNc2nc(NCCCOc3ccccc3-c3cccc(C(F)(F)F)c3)nc(N3CCNCC3)n2)cc1,93,5,24
O=C(Nc1cccc(C(F)(F)F)c1)c1cccc(S(=O)(=O)NCC2CCCN(Cc3ccccc3)C2)c1.O=C(O)C(F)(F)F (stereo not drawn),94,3,17
CN(C(=O)C(C)(C)Oc1ccc(Cl)cc1)C1CCN(CCCCCNC(=O)/C=C/c2ccc(Cl)c(Cl)c2)CC1,96,26,86
CC(=O)Nc1ccc(CN2CCC(NC(=O)c3ccc(-c4cccc(Cl)c4)s3)CC2)cc1.O=C(O)C(F)(F)F,97,59,34
CC1(C)[C@H]2CC[C@@H](CNc3nc(NCCc4c[nH]cn4)nc(Nc4ccc(Oc5ccccc5)cc4)n3)[C@@H]1C2,99,86,2
O=C(CCNc1ccnc(NCCc2ccccc2)n1)Nc1ccccc1.O=C(O)C(F)(F)F,89,19,7
CC(C)C[C@H](NC(=O)c1cc2ccccc2s1)C(=O)N[C@H]1CCN(Cc2ccc(OC[C@@H]3CCCN3C)c3ccccc23)C1.O=C(O)C(F)(F)F,100,93,69
COc1cc(NC(=O)c2c(-c3c(F)cccc3Cl)noc2C)c(OC)cc1Cl,89,17,0
CCCCCCCCNCCCSCCCNCCCCCCCC.Cl,97,47,63
CC1(C)N=C(N)N=C(NOCc2ccc(Cl)c(Cl)c2)N1,96,27,5
COc1ccc(Nc2nccc(-c3cccc(NC(=O)c4cc5cc(F)ccc5[nH]4)c3)n2)cc1,92,37,3
O=C(O)C(F)(F)F.O=S(=O)(NCCN1CCCC1)c1ccc(-c2ccc(CNC3Cc4ccccc4C3)cc2)s1,100,97,47
Cc1ccccc1CN1CCCN(Cc2ccc(C(=O)Nc3ccc(C(C)(C)C)cc3)cc2)CC1.O=C(O)C(F)(F)F,89,5,52
COc1ccc(N2CCN(CCCCNC(=O)c3ccc(NC(=O)c4ccc(Cl)c(Cl)c4)cc3)CC2)c(OC)c1,100,98,23
CCNCc1cccc(-c2ccc3ccnc(N)c3c2)c1,100,98,17
O=C(O)C(F)(F)F.c1ccc2c(c1)CN(CC1CC1)CC1(CCN(Cc3c[nH]c4cnccc34)CC1)O2,100,14,30
O=C(/C=C/c1ccc(Cl)c(Cl)c1)NCCCCCCN1CCCN(C(=O)Nc2ccc(F)c(Cl)c2)CC1,98,1,30
Cc1nc(Nc2ccc(F)cc2)nc(N2CCc3ccccc3C2C)c1CO (stereo not drawn),100,95,0
O=C(Nc1ccc(OC2CCN(Cc3ccc(F)cc3)C2)cc1)c1ccco1.O=C(O)C(F)(F)F (stereo not drawn),88,69,0
CC(C)c1ccc(NC(=O)N2CCc3ccc(OCCN(C(C)C)C(C)C)cc32)c(Br)c1.O=C(O)C(F)(F)F,86,5,6
CC[C@H](NC(=O)c1c(CC2CCN(CC(C)=O)CC2)c(-c2ccccc2)nc2ccccc12)c1ccccc1,97,96,7

SMILES,Inhibition (Plasmodium falciparum [1]) [%],Inhibition (Plasmodium falciparum [2]) [%],Inhibition (HepG2) [%]
CCOc1ccc2ccccc2c1CNCCCCCCNCc1c(OCC)ccc2ccccc12.CS(=O)(=O)O,100,89,100
C[C@H](Cc1ccc(OCCCCCCOc2ccc(C[C@@H](C)N[C@H](C)c3ccccc3)cc2)cc1)NC[C@H](O)c1cccc(Cl)c1.Cl,99,98,99
O=C(c1ccccc1)N1CCC(CN2CCOC(c3ccccc3)(c3ccccc3)C2)CC1,94,95,14
CC1CCCC(C)N1C[C@@H](O)CNS(=O)(=O)c1cccc(C(F)(F)F)c1.Cl (stereo partly drawn),99,2,4
Nc1nccc2ccc(-c3cccc(O)c3)cc12,95,71,43
CSc1ccc2nccc(Nc3ccc(Oc4ccccc4)cc3)c2c1.Cl,94,68,30
COc1cc(CNC[C@@H](O)[C@H](Cc2ccccc2)NC(=O)c2cc(C3CCCC3)cc(N3CCCCS3(=O)=O)c2)cc(OC)c1.Cl,98,96,16
Cc1cc(C)cc(NC(=S)NCCCCN2CCN(c3cccc(Cl)c3)CC2)c1,88,13,11
CN1CCC(N2CCN(Cc3ccc(-c4cccc(-c5nc6cc(F)ccc6[nH]5)c4)cc3)CC2)CC1.O=C(O)C(F)(F)F,100,99,67
CCCCCN1CCCN(Cc2cccc(NC(=O)c3ccc4ccccc4c3)c2)CC1.O=C(O)C(F)(F)F,86,16,27
Cc1cc(-c2ccc3c(c2)CC[C@@H](N[C@@H](C)c2ccccc2)C3)cnc1N.Cl,98,7,3
Cc1cc(Oc2cc(NC(=O)c3sc4ncn(Cc5ccccc5F)c(=O)c4c3C)cc([N+](=O)[O-])c2)ccc1Cl,94,24,2
COc1cccc(C(=O)NC(NC(=S)Nc2ccc(OC)cc2[N+](=O)[O-])C(Cl)(Cl)Cl)c1 (stereo not drawn),99,49,9
O=C(Cc1ccc(NC(=O)c2ccc(O)c(-c3ccc(Cl)c(Cl)c3)c2)cc1)NCCN1CCCCC1,95,63,12
O=C(/C=C/c1ccc(F)c(Br)c1)NCCCCCN1CCC(c2c[nH]c3ccccc23)CC1,92,10,39
Fc1cc(Cl)ccc1Nc1ccnc2cc(-c3ccc(CNCCN4CCOCC4)o3)ccc12,100,100,13
O=C(Nc1cccc(C(F)(F)F)c1)NC1CCN(c2ccnc3cc(Cl)ccc23)CC1.O=C(O)C(F)(F)F,100,47,13
CC(C)C(=O)n1ncc2c3c(N)nc(N)nc3ccc21,87,3,0
COc1ccc2c(=NN=Cc3ccc(F)cc3)cc(C)[nH]c2c1,100,99,4
